# Rows were chosen to be rich in hits. Some 3.5% of all compounds tested hit in one or more screens of this group.
# Rv3671c inh – Rv3671c (M. tuberculosis) protease inhibition; AID 2606; P9WHR9; inhibition, % at 5.96 µM; hit rate 0.048% among 320,000; in the data active means inhibition above about 38%;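 further: extracellular domain of Rv3671c used as enzyme; 0% = enzyme with DMSO and 100% = no enzyme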
# Target sequence (P9WHR9 whole entry, looked up, the tested form may be a part): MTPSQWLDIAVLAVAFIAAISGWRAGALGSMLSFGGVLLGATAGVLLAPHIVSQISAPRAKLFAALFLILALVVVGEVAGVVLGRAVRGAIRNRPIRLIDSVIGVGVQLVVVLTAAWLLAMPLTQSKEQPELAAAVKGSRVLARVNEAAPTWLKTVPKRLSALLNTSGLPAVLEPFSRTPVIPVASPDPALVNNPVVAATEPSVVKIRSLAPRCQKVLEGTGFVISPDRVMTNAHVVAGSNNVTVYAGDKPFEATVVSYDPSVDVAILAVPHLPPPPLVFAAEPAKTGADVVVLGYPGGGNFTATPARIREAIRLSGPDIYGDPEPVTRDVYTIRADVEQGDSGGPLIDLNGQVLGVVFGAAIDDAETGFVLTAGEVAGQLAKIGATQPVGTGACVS
# Mtb betalactam – beta-lactam sensitization of Mtb H37Rv; hit rate 0.27% among 330,000; inhibition, % at 25 µM; M. tuberculosis H37Rv growth with meropenem, percent inhibition; call rule not given here;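 further: growth measured after seven days incubation then overnight dye step; 0% = bacteria only wells and 100% = bacteria with antibiotic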
# Mtb UGM inh – Mtb UDP-galactopyranose mutase inhibition; P9WIQ1; purified UGM, fluorescence polarization probe displacement; inhibition, % at 10 µM; hit rate 0.06% among 320,000; AID 504406; in the data active means inhibition above about 10%, passing the limit was not always enough
# GDH-TPI counter – inhibits GDH-TPI coupling enzymes, artifact for Mtb FBA screen; GDH-TPI coupled enzyme counterscreen, NADH absorbance; inhibition, % at 4.8 µM; hit rate 1.2% among 360,000; in the data active means inhibition above about 30%;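 further: 0% = DMSO wells and 100% = wells lacking the enzyme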
# FBA Mtb inh – Mtb fructose-bisphosphate aldolase inhibition; purified M. tuberculosis FBA, fluorescence read-out; inhibition, % at 1 µM; P9WQA3; hit rate 2.3% among 360,000; in the data active means inhibition above about 27%;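 further: 0% = vehicle and 100% = reference inhibitor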
# An asterisk follows results filed as active; . = not tested or not shown; + = active, no number.
SMILES,Rv3671c inh,Mtb betalactam,Mtb UGM inh,GDH-TPI counter,FBA Mtb inh
COc1ccc(-c2cc(C(F)(F)F)n3nc(C(N)=O)cc3n2)cc1,.,.,.,12,4
COc1ccc(C2NC(=O)NC(C)=C2[N+](=O)[O-])cc1OC (stereo not drawn),8,-5,2,37*,0
Cc1cc(-c2nnc(-c3cccc(Cl)c3)o2)no1,-4,4,0,2,-1
Clc1ccc(-c2cnn3c(-c4ccncc4)ccnc23)cc1,-8,49,-1,-3,-8
O=C(N/N=C/c1cc(Br)c(O)c(Br)c1)c1cc2c(ccc3ccccc32)o1,.,35,0,33*,5
COc1ccccc1/C=N/NC1=NCCCCC1,-6,-2,0,18,-2
CC(=O)Oc1ccc2ccc(=O)oc2c1,-9,-1,-2,9,+
CCOC(=O)n1c(=O)[nH]c2ccc(Br)cc21,-5,-5,2,-4,1
Cc1cc(C(=O)N2CCc3ccccc3C2)on1,-1,-1,1,-16,3
CC(C)(C)c1ccc(OCc2cnc(Cl)s2)cc1,-6,12,-1,3,1
CC(/C=N/Nc1nc(N2CCCCC2)nc(N2CCCCC2)n1)=C\c1ccccc1,5,90,1,0,3
Cc1ccc(/C=N/NC(=O)c2ccc3ccccc3c2)s1,8,62,2,32*,-1
Cc1ccccc1-c1nnc(-c2ccccc2)o1,-2,66,-6,-2,3
Cc1onc(-c2ccccc2Cl)c1C(=O)Nc1cccc2cccnc12,-14,24,2,6,-1
COc1cccc(-n2cc(C(=O)NC(C)C)c3ccccc3c2=O)c1,4,0,2,3,-1
COc1ccc2cc3cc(C(=O)NCCN4CCN(c5ccccc5F)CC4)oc3nc2c1,-8,89,-2,34*,+
Cc1cc(=O)[nH]c(N/N=C/c2ccc(Br)s2)n1,14,85,4,42*,-4
CCOc1ccc(CCNS(=O)(=O)c2c(C)nc3scc(C)n3c2=O)cc1OCC,-1,9,3,33*,-1
CCOc1cc(C(=O)N/N=C/C(Br)=C/c2ccccc2)cc(OCC)c1OCC,-35,-4,1,32*,-3
CCCCCCc1nc2ccccc2c(=O)n1N,-10,-9,-1,14,136*
CN1CCN(CCCNC(=O)c2ccc3c(c2)N(Cc2ccc(F)cc2)CCS3)CC1,-2,-6,2,7,159*
CCc1nc(NC(=O)NS(=O)(=O)c2ccccc2C(=O)OC)nc(OC)n1,8,6,3,6,-1
Cc1ccc(C(=O)N/N=C/c2ccc(N3CCOCC3)cc2)c(C)c1,1,-8,0,34*,1
COc1cc(/C=N/Nc2nc3ccccc3o2)cc(OC)c1O,-1,14,0,31*,3
C/C(=N\NC(=O)c1cccc(C)c1)c1ccc(N2CCOCC2)cc1,-3,23,-1,34*,4
SMILES,Rv3671c inh,Mtb betalactam,Mtb UGM inh,GDH-TPI counter,FBA Mtb inh
Cn1c(=O)c2cc(NC(=O)Nc3cccnc3)ccc2n1Cc1ccc(Cl)cc1,.,.,.,-2,135*
Cc1ccc(-n2[nH]c(C)c(C=Nc3ccc(S(=O)(=O)N4CCOCC4)cc3)c2=O)c(C)c1,1,3,1,.,.
COC(=O)c1cccc(Cn2c(Cl)c(/C=N/NC(=O)c3ccco3)sc2=O)c1,-6,55,-1,35*,-2
CN(C)C(=O)c1cccn(Cc2ccc(C(F)(F)F)cc2)c1=O,8,-2,2,6,1
CSc1ccc(/C=C/C(=O)N2CCN(c3ccccn3)CC2)cc1,-3,46,1,32*,5
O=c1cc(-c2ccccc2)nc2c(-c3ccccc3)c(C(F)(F)F)[nH]n12,4,-9,0,10,+
O=C(CNC(=O)c1ccc(S(=O)(=O)N2CCCC2)cc1)N/N=C/c1ccc(Cl)cc1Cl,-19,5,0,11,1
O=C(CSc1nnc(NC(=O)c2ccc(S(=O)(=O)N3CCOCC3)cc2)s1)Nc1ccccc1C(F)(F)F,-3,-1,2,16,1
COc1ccccc1CNCc1ccc(OC)c2ccccc12,8,2,-2,-6,2
Cn1c(=O)c2[nH]c(CCNC(=O)c3ccccc3)nc2n(C)c1=O,.,.,.,-1,2
CCn1c(C)c(C(C)=O)cc(C#N)c1=O,3,-3,-2,-1,4
NC(=O)C1CCN(C(=O)c2ccc3nc(-c4ccccc4)c(-c4ccccc4)nc3c2)CC1,0,3,0,24,66*
COc1ccc2c(C#CCCO)c(-c3ccc(S(C)(=O)=O)cc3)sc2c1,-1,2,-3,29,+
CCOC(=O)c1c(-c2ccc(OC)cc2)oc2ccc(OCC(N)=O)cc12,-6,5,0,-2,+
CCOC(=O)c1oc2c(CN3CCN(C)CC3)c(O)c(CC)cc2c(=O)c1-c1nc2ccccc2s1,.,.,.,5,1
O=C(Cc1ccccc1)NNC(=O)Nc1ccc(Cl)c(Cl)c1,3,2,3,-5,2
COc1ccc2nc(N3CCOCC3)cc(C)c2c1,1,8,0,15,85*
CCOC(=O)c1nnc(-c2ccccc2)[nH]c1=O,-7,3,-2,9,0
O=C(Nc1cccc(-c2csc(Nc3ccc(Cl)cc3)n2)c1)c1cc([N+](=O)[O-])cc(C(F)(F)F)c1,7,5,-4,41*,-1
COc1cc2cc(Oc3ccc4ccc(=O)oc4c3)c(=O)oc2cc1OC1OC(COC(=O)CC(C)(O)CC(=O)O)C(O)C(O)C1O (stereo not drawn),4,-5,3,32*,26
O=C(NCCc1c[nH]c2ccccc12)/C(=C\c1cccnc1)NC(=O)c1ccccc1F,-3,-5,-2,13,0
Cc1ccc(-c2nnn(CC(=O)NC(=O)NC3CCCCC3)n2)cc1,.,.,.,-3,-2
CCCCN(C(=O)CSc1nnc(-c2ccccc2OC)n1C)c1c(N)n(Cc2ccccc2)c(=O)[nH]c1=O,-2,-8,0,2,1
C/C(=N\NC(=O)COc1ccccc1-c1ccccc1)c1ccc(O)cc1O,16,-4,7,9,-4
Cc1ccc(S(=O)(=O)Oc2ccc(/C=N/N=C3/NC(=O)C(CC(=O)O)S3)cc2)cc1 (stereo not drawn),.,.,.,22,1
SMILES,Rv3671c inh,Mtb betalactam,Mtb UGM inh,GDH-TPI counter,FBA Mtb inh
COc1cc(/C=C/c2ccc3cccc(O)c3n2)cc(OC)c1OC,-1,96,1,21,-1
C=CCn1c(-c2ccccc2)nc2nc3ccccc3nc21,-2,-7,-4,39*,126*
CC(=O)Nc1ccc(C(=O)Nc2ccc(S(=O)(=O)Nc3nccc(C)n3)cc2)cc1,-1,2,0,3,-2
Cc1ccnc(NC(=O)/C=C/c2cccs2)c1,10,7,0,31*,6
O=C1CC(c2ccc(O)c(O)c2)Oc2cc(O)cc(O)c21 (stereo not drawn),-10,-6,1,31*,6
CCn1cc(/C=C(\NC(=O)c2ccccc2F)C(=O)NCCN2CCOCC2)c2ccccc21,-6,-4,1,33*,-6
